Compounds without any hit were thinned out: in the full panel of roughly 83,000, 20% have a hit.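 The test compound was applied at a single concentration to cells in 96-well plates for 48 hours, and percent growth was recorded.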 Unmarked numbers belong to inactive results. Active and inactive are the calls of the source. The calls were made as follows: active = growth percent below 10; inactive = the rest.

The subject of the assay is RPMI-8226 leukemia. Kind of assay: NCI-60 one-dose screen, 48 h (100 = growth as untreated, 0 = no growth, -100 = all killed). The following applies: 10 µM unless noted.
For the molecule `COc1ccc(/C=N/NC(=O)c2c(N)nn(C)c2Nc2ccccc2)cc1Oc1ccccc1`, the growth is 82.1%.

For `COc1ccc(/C=N/N=C(/c2ccccc2)c2ccc3nc(-c4ccc(Cl)cc4)[nH]c3c2)cc1`, the growth is 48.6%.

For the molecule `O=C(Nc1cc(C(F)(F)F)cc(C(F)(F)F)c1)Nc1ccc2oc(=O)ccc2c1`, the growth was -21.5% (active).

For the molecule `COc1ccc(/C=N/NC(=O)CSc2nc(-c3cnccn3)cc(-c3cccs3)c2C#N)cc1OC`, the growth is 70.5%.

Take `CNC(=O)c1cc(N2CCc3cc(NC(=O)Nc4ccc(N5CCN(C)CC5)c(C(F)(F)F)c4)ccc32)ccn1`: the growth is -16.4% (active).

Consider `Clc1cccc(/C=N/Nc2nc(N/N=C/c3cccc(Cl)c3)nc(N3CCCCC3)n2)c1`, for which the growth is 72.4%.

Regarding `NS(=O)(=O)c1nnc(/N=C/c2c(O)[nH]c3ccccc23)s1`, the growth is 109%.

As for `COc1ccc(-c2cc(-c3ccc(N(C)C)cc3)n3c(n2)nc2ccccc23)cc1`, the growth was 23.1%.

As to `Nc1nc(=O)n([C@H]2C[C@H](O)[C@@H](CO)O2)cc1C=O`, the growth was 110%.

For the molecule `Cc1ccc(-c2csc(N/N=C/c3cccs3)n2)cc1`, the growth is 86.5%.

Turning to `CCCCCCOC(=O)c1cc(-c2ccc(F)cc2)nc2ccccc12`, the growth is 110%.

Take `COc1cc2oc(-c3cccc(NC(=O)c4cccc([N+](=O)[O-])c4)c3)cc(=O)c2c(OC)c1OC`: the growth is 48.8%.

On to `COc1cccc(N2CCN(C3=C(Cl)C(=O)c4ncccc4C3=O)CC2)c1`, for which the growth was 55.8%.

For the molecule `CCCCCCNC(=O)Oc1ccc(/C(=C(/C)c2ccc(Cl)cc2)c2ccc(OCCN3CCCCCC3)cc2)cc1`, the growth is 64.3%.

For the molecule `C=C(C)[C@@H]1CC[C@]2(COCCCNCCCN)CC[C@]3(C)[C@H](CC[C@@H]4[C@@]5(C)CC[C@H](O)C(C)(C)[C@@H]5CC[C@]43C)[C@@H]12`, the growth was -35.3% (active).

As to `COc1ccc(/C(=N\NC(N)=S)c2ccc(Cl)cc2)cc1OC`, the growth is 45.6%.

Regarding `Brc1ccc2[nH]cc(-c3nn4cc(-c5nccs5)nc4s3)c2c1`, the growth is 4.55% (active).

`CN1c2ccccc2Sc2cc(/C=N/Nc3ccnc4cc(Cl)ccc34)ccc21`: the growth is 46.3%.

As to `Cn1c(SCC(=O)c2ccc(F)cc2)nc2ccccc2c1=O`, the growth is 76.5%.

As for `CC(=O)OCCCCN1C=C/C(=C\C(=O)n2ccc3ccccc32)c2ccccc21`, the growth was 98.3%.

As for `O=C(/C=C/c1ccc(F)cc1)Nc1cccc2cccnc12`, the growth is 94.2%.

As for `CCCCOc1ccc(S(=O)(=O)N2CCN(c3nc(C)cc(N4CCOCC4)n3)CC2)cc1`, the growth was 3.95% (active).

On to `CCCNNC(=O)c1ccc(-c2ccc(NC(=O)CCCCCCC(=O)N[C@H](C(=O)N3C[C@H](O)C[C@H]3C(=O)N[C@@H](C)c3ccc(-c4scnc4C)cc3)C(C)(C)C)cc2)cc1`, for which the growth was 2.23% (active).

For `CCOC(=O)c1cccc(NC2=C(Cl)C(=O)c3nc(C)ccc3C2=O)c1`, the growth was 53.3%.

For the molecule `CC(C)(C)Nc1nc2c(OCCc3ccccc3)cccn2c1-c1cccc(Oc2ccccc2)c1`, the growth was 4.94% (active).

In the case of `O=C(CCCCCCNC(=O)c1csc(Br)n1)NO`, the growth was 2.81% (active).

Consider `CCOC(=O)c1c(NC(=O)c2ccc(C(F)(F)F)cc2)sc2c3c(ccc12)OCN(C)C3`, for which the growth was -36.9% (active).

Regarding `O=C1C(N2CCN(c3ccccc3)CC2)=C(Cl)C(=O)c2ncccc21`, the growth was 35.5%.

For the molecule `COc1ccccc1/C=C1\Oc2ccc(O)c(O)c2C1=O`, the growth was 93.5%.

Take `COc1cccc2c1C=CC1(O2)Oc2cccc(OC)c2C=C1C` (stereo unspecified): the growth was 18.9%.

For the molecule `COc1ccc(C(C)=C(c2ccc(OCCN3CCCCCC3)cc2)c2ccc(OCCN3CCCCCC3)cc2)cc1`, the growth was -44.9% (active).

In the case of `O=C(CCCCCCN1CC(=O)N2[C@@H](c3ccccc3Br)c3[nH]c4ccccc4c3C[C@H]2C1=O)NO`, the growth is 12%.

For the molecule `Cc1ccc2c(n1)C(=O)C(Cl)=C(Nc1cccc(C(F)(F)F)c1)C2=O`, the growth is -17.6% (active).

On to `CCC(=C(c1ccc(OCCN2CCCCCC2)cc1)c1ccc(OCCN2CCCCCC2)cc1)c1ccc(Cl)cc1`, for which the growth was -29.7% (active).

In the case of `CN1CCN(CCNc2nc(-c3cccc(NS(=O)(=O)c4cccc5c(N(C)C)cccc45)c3)cs2)CC1`, the growth was 35.8%.

With `CC(Nc1c(C#N)cnc2ccc(-c3cncc(-c4n[nH]c(=O)o4)c3)cc12)c1ccccc1` (stereo unspecified), the growth was 10.5%.

These data come from PubChem BioAssay (NCI).
